Bioassay records (PubChem BioAssay)
In the library only some 6.6% were active in any assay of this set; here they are far more common.
KB-3-1 tox: kills parental KB-3-1 adenocarcinoma cells; KB-3-1 viability, CellTiter-Glo ATP luminescence, 72 h; Potency, µM (doses to about 46.1 µM), most hits filed as cytotoxic; AID 1347075; 400,000 compounds, 1.4% hits; also: nearly all actives have a fitted effect of over 60% in size
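72 h, 37 °C compound treatment of KB-3-1 parental cells; CellTiter-Glo added, 10 min, luminescence read. Data corrected against DMSO-only plates and normalized before curve fitting.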
TSG101-PTAP inh: blocks PTAP/TSG101 interaction to inhibit HIV-1 budding. Fluorescence polarization, FITC-PTAP peptide / Tsg101 binding. Potency, µM (top dose mostly 115 µM), hits mostly inhibitors. AID 493005. 340,000 tested, under 10 active; active = well fitted inhibition curve with a large enough effect in the main read-out, with a control signal flat, not every such curve was filed as active; inconclusive = small, poorly fitted or top-dose-only effect, or effect the other way, or a change in a side signal; inactive = no such curve, though single readings can be large or run the other way
Target sequence (Q99816 whole entry, looked up): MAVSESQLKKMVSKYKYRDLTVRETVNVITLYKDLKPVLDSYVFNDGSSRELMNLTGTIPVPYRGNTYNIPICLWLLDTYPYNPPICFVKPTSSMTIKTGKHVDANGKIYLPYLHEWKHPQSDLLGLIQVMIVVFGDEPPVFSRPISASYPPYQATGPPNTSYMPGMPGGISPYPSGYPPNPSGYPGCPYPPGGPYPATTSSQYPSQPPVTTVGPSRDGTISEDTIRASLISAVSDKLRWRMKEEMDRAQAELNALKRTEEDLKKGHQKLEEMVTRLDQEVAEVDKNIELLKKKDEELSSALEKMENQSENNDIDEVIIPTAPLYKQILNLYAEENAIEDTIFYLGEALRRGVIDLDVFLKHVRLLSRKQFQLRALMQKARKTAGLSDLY
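Fluorescence polarization binding of Tsg101 binding domain (10 uM final) to FITC-labeled PTAP peptide (50 nM final) in HEPES pH 7.5 buffer with NaCl, Tween 20, EDTA, TCEP. Compounds added before peptide; binding 20 min at RT.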
RGS4 inhibitor: blocks human RGS4-accelerated GTP hydrolysis; Transcreener GDP fluorescence polarization, RGS4-accelerated GTP hydrolysis; Potency, µM (series often up to 114 µM), usual class: inhibitors; 390,000 compounds, 0.039% hits; also: nearly all actives have a fitted effect of over 75% in size
Target sequence (P49798 whole entry, looked up): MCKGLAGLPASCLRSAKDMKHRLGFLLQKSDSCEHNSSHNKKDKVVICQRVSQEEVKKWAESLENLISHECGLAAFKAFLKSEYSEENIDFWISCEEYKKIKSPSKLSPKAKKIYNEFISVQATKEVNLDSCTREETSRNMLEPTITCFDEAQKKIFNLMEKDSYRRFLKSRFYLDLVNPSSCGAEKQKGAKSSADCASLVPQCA
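MLSMR compounds (23 nl, pin-transferred) preincubated 10 min at room temperature with a 500nM (2x) first reagent, then RGS4 at 900nM (2x) plus Transcreener GDP mix added; fluorescence polarization (620/688 nm) read before and after 90 min at 30 °C.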
KB-V1 cytotox: kills drug-selected multidrug resistant KB-V1 cells | Potency, µM (titrated, usually from 46.1 µM), most hits filed as cytotoxic | 400,000 compounds, 3.4% hits | KB-V1 MDR cells viability, CellTiter-Glo, 72 h | AID 1347076; also: nearly all actives have a fitted effect of over 60% in size
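Drug-selected KB-V1 cells, grown in DMEM lacking phenol red with 10% FBS, receive compound titrations; after three days at 37 degrees C, surviving cell ATP is quantified by CellTiter-Glo luminescence and responses normalized and curve-fitted.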
MCF10A rereplic: induces DNA re-replication in MCF 10a normal breast cells; Potency, µM (series often up to 46.1 µM), actives largely listed as activators; 350,000 compounds, 2.9% hits; AID 624296; MCF 10A DNA re-replication, Hoechst nuclear intensity, 48 h; also: nearly all actives have a fitted effect of over 50% in size
SW480 rereplic: inducers of DNA re-replication in SW480 colon cancer cells; SW480 DNA re-replication, Hoechst DNA content imaging, 48 h; Potency, µM (highest dose often 46.1 µM), actives largely listed as activators; 340,000 compounds, 1.8% hits; also: nearly all actives have a fitted effect of over 55% in size
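Treated cells incubate 48 hr (37 C, 5% CO2), are stained 40 min with Hoechst, and nuclear fluorescence is enumerated; a rise in nuclei with high DNA signal marks re-replication.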
Numbers stand for hits; n = inactive; u = inconclusive; x = no result shown; [ ] = remark or other dose. Unless noted, calls follow the shape of the dose curve; as a rule, active = well fitted curve in the direction sought with a large enough effect; inconclusive = small, poorly fitted or top-dose-only effect, or another doubt; inactive = no such curve, though single readings can be large; an effect the other way counts as inactive or inconclusive.

SMILES	KB-3-1 tox	TSG101-PTAP inh	RGS4 inhibitor	KB-V1 cytotox	MCF10A rereplic	SW480 rereplic
CSc1ccccc1NS(=O)(=O)c1ccc2c(c1)OCCO2	n	x	n	21µM	n	n
COc1ccc(NC(=O)N2CCc3c([nH]c4ccc(OC)cc34)C2c2ccc(OC)cc2)cc1 (centres undefined)	n	x	n	n	x	x
COc1ccc(S(=O)(=O)NCc2ccccn2)cc1NC(=O)c1ccc(C)cc1	9.2µM	n	n	u	u	n
CCc1nn(CC(=O)Nc2cccc(C(C)=O)c2)c(=O)c2cc3sccc3n12	n	x	n	n	x	x
COc1ccc(NC(=O)CN(c2ccc([N+](=O)[O-])cc2)S(=O)(=O)c2ccccc2)cc1	n	n	n	16µM	u	u
Cc1c(C)c2ccc(OCC(=O)Nc3ccc(S(N)(=O)=O)cc3)c(C)c2oc1=O	n	n	n	n	18µM	n
CCc1ccccc1N(C)C(=O)CCc1nc(-c2ccc(C)cc2)no1	n	n	n	18.4µM	n	n
COc1ccccc1CNC(=O)CSc1nc(=O)[nH]c2c1CCCC2	x	x	n	x	x	x
CC1(C(=O)NCc2ccco2)Cc2c(-c3cccc(C(F)(F)F)c3)ccnc2O1 (centres undefined)	6.51µM	x	x	u	x	x
O=C(C1CC1)N1N=C(c2ccc(Cl)cc2)CC1(O)C(F)(F)F (centres undefined)	n	n	n	n	u	n
CCN(CC)CCNc1ncnc2c1sc1nc(N3CCOCC3)c3c(c12)CC(C)(C)SC3	n	n	n	n	n	n
CC1CCCN(S(=O)(=O)c2ccc(NC(=O)c3nc(SC(C)C)ncc3Cl)cc2)C1 (centres undefined)	n	x	n	n	x	x
Cc1cc(N2CCOCC2)nc(NCc2ccccc2)n1	n	n	n	u	7.3µM	n
Cc1cc(C)c2c(CCl)cc(=O)oc2c1	u	n	n	u	5.2µM	3.7µM
COc1ccc(C(=O)/C=C/c2ccc(N3CCCCC3)c([N+](=O)[O-])c2)cc1	u	n	n	u	8.2µM	u
COc1cc(C(=O)NCC(c2ccc(N(C)C)cc2)N2CCc3ccccc32)cc(OC)c1OC (centres undefined)	n	x	n	n	x	x
CCNc1nc(NCC)nc(-n2cc(C(=O)c3cc(Cl)ccc3O)cn2)n1	u	x	n	u	x	x
CCOc1ccc(S(=O)(=O)N(CC)CC)cc1NC(=O)CSCc1c(C)noc1C	n	n	n	7.3µM	n	n
O=C1/C(=C/c2ccccc2)CN(C(=O)CCN2CCOCC2)C/C1=C\c1ccccc1	n	n	u	u	2.3µM	u
COC(=O)CCC(C)C1CCC2C3CCC4CC(O)CCC4(C)C3CC(O)C12C (centres undefined)	n	n	n	n	21µM	n
O=C(CCl)N(C1CCCC1)C1CCS(=O)(=O)C1 (centres undefined)	u	n	n	n	u	21µM
O=C(O)CCc1ccc(-c2ccc(Cl)cc2)n1-c1cccc(C(F)(F)F)c1	n	x	n	n	x	x
Cc1ccc(Cl)cc1N(C)C(=O)c1sc2nc3n(c(=O)c2c1C)CCCC3	n	x	n	n	x	x
Cc1cc(C)c2c(n1)nn1c(NCCCN(C)C)cc(C)nc21	n	n	n	n	u	21µM
COC(=O)c1c(C)n(-c2ccc(C)cc2)c2ccc(O)cc12	u	n	n	u	u	u
SMILES	KB-3-1 tox	TSG101-PTAP inh	RGS4 inhibitor	KB-V1 cytotox	MCF10A rereplic	SW480 rereplic
CCOc1ccc(NC(=O)CCSc2nc(-c3ccc4c(c3)OCO4)cc(C(F)(F)F)n2)cc1	n	x	n	n	x	x
COc1ccc(-c2cc(-c3cccs3)c(C#N)c(SCC(=O)NCc3ccco3)n2)cc1	u	n	n	u	1.5µM	2.6µM
CCOc1ccc(CCNC(=O)Nc2ccccc2C)cc1OCC	n	n	n	u	n	n
COC(=O)c1ccccc1-c1c2ccc(=N)cc-2oc2cc(N)ccc12	1.3µM	n	u	n	n	n
O=C(Nc1ccccn1)c1ccc([N+](=O)[O-])o1	u	n	n	u	9.2µM	u
CCc1nn2c(-c3ccccc3OC)ccnc2c1-c1ccc(F)cc1	n	x	n	n	x	x
O=c1c2ccccc2cnn1Cc1ccc(Cl)c(Cl)c1	n	n	n	u	n	n
Cc1ccc(SC[C@H](Cc2ccccc2)N2CCN(CC(C)C)CCC2=O)cc1	n	x	n	n	u	n
COc1ccc(NC(=O)Cn2ccn(-c3ccc(F)c(F)c3)c(=O)c2=O)cc1Cl	x	x	n	x	x	x
Cc1ccc(-n2c(=O)c3sccc3n(CC(=O)NCc3ccco3)c2=O)cc1	n	n	n	n	n	n
Cc1ccc(C)c(-n2c3nc(=O)[nH]c(=O)c-3cc3cc([N+](=O)[O-])ccc32)c1	23µM	n	u	n	u	3.2µM
Cc1ccsc1CN(C(=O)c1oc2ccccc2c1C)C1CCS(=O)(=O)C1 (centres undefined)	x	x	n	x	x	x
O=C(O)c1ccc(/C=N/Nc2ccc(C(F)(F)F)cn2)cc1	n	n	n	n	11.6µM	5.8µM
C=C(C)C1CC=C(C)/C(=N\NC(=S)Nc2ccc(C)cc2)C1 (centres undefined)	u	n	n	16.4µM	u	u
COc1ccc(-n2c(Cc3cccn3C)nnc2SCC(=O)Nc2ccc(C)cc2)cc1	n	n	n	n	n	n
COc1ccc(C(=O)N/N=C/C(=O)c2ccccc2)cc1	n	n	n	n	n	n
Cc1ccnc(NC(=O)c2c(-c3ccccc3Cl)noc2C)c1	n	n	n	u	n	n
c1cc(CSc2nnc(-c3ccc4c(c3)OCO4)o2)ccn1	n	n	n[11.4 µM]	23.1µM	n	n
CC1CCCN(C(=O)c2ccc3c(c2NCCO)C(=O)c2ccccc2C3=O)C1 (centres undefined)	n	n	n	4.61µM	n	n
O=C(Nc1ccccc1C(=O)Nc1nnc(C(F)(F)F)s1)c1ccccc1Cl	21µM	n	n	u	u	u
COc1ccc(CCNC(=O)c2ccc3c(c2)N(Cc2ccc(F)cc2)CCS3)c(OC)c1	u	n	n[11.4 µM]	n	n	n
COc1ccc(N(CC(=O)Nc2ccccc2C(=O)NCC(C)C)S(C)(=O)=O)cc1	n	n	n	n	n	18µM
COc1cccc(NC2=C(Cl)C(=O)OC2OC(=O)c2ccco2)c1 (centres undefined)	n	n	n	n	14µM	u
CCN(C(=O)c1cc2c(=O)oc3ccc(C)cc3c2s1)c1ccccc1F	n	x	n	n	x	x
CCOC(=O)c1sc(NC(=O)c2cccnc2)c(C#N)c1C	n	n	n	n	n	n[9.22 µM]
CNC(=O)C(=O)NCC1CCCN1S(=O)(=O)c1cccs1 (centres undefined)	n	n	n	n	n	23.1µM
Cc1ccc2[nH]c3c(=O)n(N)c(C)nc3c2c1	n	n	n	n	n	6.5µM
